This is part of a sample that, as a whole, favours compounds with a hit. Of some 83,000 tested, about 20% had one in any assay.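 Step 1: grow cells in 96-well plates. Step 2: add test compound at a single concentration. Step 3: incubate 48 h. Step 4: record percent growth.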 Values without a mark were called inactive. Activity calls are given as the source filed them. Rule for the calls: active = growth percent below 10; inactive = the rest.

Some test systems named below: SK-MEL-2 melanoma; EKVX NSCLC; SN12C renal; UO-31 renal; TK-10 renal; ACHN renal; CAKI-1 renal; A498 renal; MOLT-4 leukemia; CCRF-CEM leukemia.
Holding throughout (assay): NCI-60 one-dose screen, 48 h (100 = growth as untreated, 0 = no growth, -100 = all killed)
Conditions in all cases: 10 µM unless noted

For `O=C(Nc1ccc(Nc2ccncc2)cc1)c1ccc([N+](=O)[O-])cc1`, the growth with SK-MEL-2 melanoma was 94.8%; in the assay with EKVX NSCLC, 69.9%; in the assay on SN12C renal, 72.9%; in the assay with UO-31 renal, 55.6%; with TK-10 renal, 90.4%; in the assay on ACHN renal, 80.4%. The growth is 52.6% in the assay on CAKI-1 renal, 76% with A498 renal and 6.48% (active) in the assay with MOLT-4 leukemia.

Regarding `CCOC(=O)c1cc(C#N)n2ncc3ccccc3c12`, the growth with SK-MEL-2 melanoma was 108%; with EKVX NSCLC, 94.9%; with SN12C renal it was 95.3%; in the assay on UO-31 renal, 84.1%; in the assay on TK-10 renal, 91.4%; in the assay on ACHN renal, 91.6%. Moreover, the growth in the assay with CAKI-1 renal is 86.5%; in the assay on A498 renal it was 72.4%; in the assay with MOLT-4 leukemia, 89.7%.

As to `CC1(C)S[C@@H]2[C@H](NC(=O)[C@H](C(=O)O)c3cccs3)C(=O)N2[C@H]1C(=O)O`, the growth with SK-MEL-2 melanoma was 98.2%; with EKVX NSCLC, 93.1%; with SN12C renal, 104%; with UO-31 renal, 85.6%; in the assay on TK-10 renal, 103%; in the assay on ACHN renal, 95.2%. For the same molecule, the growth was 93.2% in the assay with CAKI-1 renal, 118% in the assay on A498 renal and 125% in the assay with MOLT-4 leukemia.

With `CCN=C1C=CC(=C(c2ccc(N(CC)CC)cc2)c2ccc(N(CC)CC)cc2)c2ccccc21`, the growth in the assay with SK-MEL-2 melanoma was -76.3% (active); with EKVX NSCLC, -40% (active); with SN12C renal, -34.2% (active); in the assay on UO-31 renal, -65.4% (active); in the assay with TK-10 renal it was -51.9% (active); with ACHN renal, -94.9% (active). Moreover, the growth is -86.3% (active) with CAKI-1 renal, -89.3% (active) in the assay on A498 renal and -25.7% (active) in the assay with MOLT-4 leukemia.

Take `O=C(CCCSc1nc(-c2ccccc2)cc(-c2ccccc2)n1)NO`: the growth is 3.29% (active) in the assay on SK-MEL-2 melanoma; 10.3% in the assay with EKVX NSCLC; 12.3% with SN12C renal; -13.9% (active) in the assay with UO-31 renal; 9.4% (active) in the assay with TK-10 renal; 0.594% (active) in the assay on ACHN renal. Besides, the growth is 1.69% (active) in the assay on CAKI-1 renal, -15.6% (active) in the assay on A498 renal and 4.55% (active) in the assay on MOLT-4 leukemia.

Consider `N#CCCc1c[nH]c2ccccc12`, for which the growth in the assay with SK-MEL-2 melanoma is 88.4%; in the assay on EKVX NSCLC it was 94.3%; with SN12C renal it was 101%; with UO-31 renal, 68%; with TK-10 renal it was 104%; in the assay on ACHN renal it was 97%. In addition, the growth was 87.3% with CAKI-1 renal, 103% with A498 renal and 96.1% with MOLT-4 leukemia.

`O=C(NCCO)c1cccnc1`: the growth was 81.8% in the assay on SK-MEL-2 melanoma; 109% in the assay with EKVX NSCLC; 100% in the assay on SN12C renal; 85.2% in the assay with UO-31 renal; 81% with TK-10 renal; 110% in the assay on ACHN renal. Moreover, the results for the growth with CAKI-1 renal, with A498 renal and in the assay with MOLT-4 leukemia were 98.3%, 96.9% and 107%, respectively.

For `COc1cc(C(=O)/C=C/c2c(-c3ccc(F)cc3)nc3sccn23)cc(OC)c1OC`, the growth in the assay with SK-MEL-2 melanoma was 10.1%; with EKVX NSCLC it was 49.9%; in the assay with SN12C renal, 64.6%; in the assay on UO-31 renal it was 22.1%; in the assay on TK-10 renal, 36.5%; with ACHN renal it was 28.3%. Besides, the results for the growth with CAKI-1 renal, in the assay with A498 renal and in the assay on MOLT-4 leukemia were 15.1%, 48.8% and 39.2%, respectively.

Consider `O=C1CC(c2ccccc2)Cc2nc3ccc(Cl)cc3cc21` (configuration not stated), for which the growth with SK-MEL-2 melanoma is 57.1%; with EKVX NSCLC, 30.2%; in the assay on SN12C renal, 28.3%; with UO-31 renal, 35%; with TK-10 renal it was 71.2%; with ACHN renal, 30.8%. For the same molecule, the figures for the growth with CAKI-1 renal, in the assay with A498 renal and in the assay with MOLT-4 leukemia were 29.2%, -17.4% (active) and 11.6%, respectively.

In the case of `CCOC(=O)c1cc(C(=O)c2ccc(OC)c(OC)c2)n2ccc(-c3ccccn3)cc12`, the growth in the assay on SK-MEL-2 melanoma is 70.9%; in the assay with EKVX NSCLC, 92.2%; in the assay with SN12C renal, 60.6%; in the assay on UO-31 renal, 76.3%; in the assay with TK-10 renal it was 55.4%; in the assay with ACHN renal, 30%. The growth was 78.7% with CAKI-1 renal, 42.1% with A498 renal, 111% in the assay on CCRF-CEM leukemia and 124% in the assay with MOLT-4 leukemia.

For `N#C/C(C(=O)c1ccccc1)=C1/C(=O)Nc2ccc(Br)cc21`, the growth is 113% with SK-MEL-2 melanoma; 87.5% with EKVX NSCLC; 91.8% with SN12C renal; 67.2% in the assay with UO-31 renal; 142% in the assay with TK-10 renal; 88.7% in the assay on ACHN renal. The growth is 84% with CAKI-1 renal, 96.8% in the assay with A498 renal and 101% with MOLT-4 leukemia.

Take `COc1ccc(NCc2cn(-c3ccc(C(=O)O)cc3)nc2-c2ccc(C(=O)O)cc2)cc1C(F)(F)F`: the growth with SK-MEL-2 melanoma is 106%; with EKVX NSCLC, 84.2%; in the assay on SN12C renal, 95.3%; with UO-31 renal, 88.1%; with TK-10 renal it was 83%; with ACHN renal, 98.1%. Besides, the growth in the assay with CAKI-1 renal is 86.3%; in the assay on A498 renal, 81.2%; with MOLT-4 leukemia it was 123%.

As for `COc1cc2c(c(OC)c1OC)-c1cc(I)c(O)cc1[C@@H](NC(C)=O)CC2`, the growth with SK-MEL-2 melanoma was 53.4%; in the assay with EKVX NSCLC, 60.2%; in the assay with SN12C renal it was 38.6%; with UO-31 renal it was 25.3%; in the assay on TK-10 renal, 66.9%; in the assay on ACHN renal, 27.9%. Moreover, the growth was 30.7% in the assay with CAKI-1 renal, 49.2% in the assay on A498 renal and 33.7% in the assay with MOLT-4 leukemia.

Consider `O=C1/C(=C\c2cn(CC(O)CN3CCCCC3)c3ccccc23)c2ccccc2N1c1c(Cl)cccc1Cl` (configuration not stated), for which the growth with SK-MEL-2 melanoma is -83.4% (active); in the assay with EKVX NSCLC it was -81.3% (active); in the assay with SN12C renal, -68.2% (active); with UO-31 renal, -79.8% (active); in the assay with TK-10 renal, -75.9% (active); in the assay with ACHN renal it was -90.5% (active). In addition, the growth in the assay with A498 renal is -96.3% (active); with CCRF-CEM leukemia, -4.36% (active); in the assay with MOLT-4 leukemia it was -30% (active).

The values above are taken from PubChem BioAssay (NCI).
